# Laboratory results published in PubChem BioAssay AID1458 (National Center for Advancing Translational Sciences (NCATS), 2008).
# In all, about 210,000 compounds went through this assay and about 5,900 (2.8%) were called active. About 5% were inconclusive and are not listed. The call rests on the fitted dose curve; in most records, active means well fitted activation curve with a large enough effect; inconclusive means small, poorly fitted or top-dose-only effect; inactive means no such curve, though single readings can be large or run the other way. For the sample, actives were picked, then their nearest neighbours and some compounds at random.
# Assay: qHTS Assay for Enhancers of SMN2 Splice Variant Expression; further: nearly all actives have a fitted effect of over 55% in size; on activity change, positive = activation: % of control where 0% means no effect
# Details: HEK293 SMN2-luciferase splicing reporter, luminescence, 30-36 h; series mostly up to 46.1 µM; activity change, positive = activation: at the top concentration
# Outline: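 HEK293 cells carry an SMN2 […]–luciferase reporter in which exon 7 inclusion puts luciferase in frame. Cells were plated 10-12 h before compound addition, then incubated 30-36 h at 37C. ONE-Glo luminescence was read; sodium butyrate at 4.5 mM final served as control.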
# Potency means the concentration at half of the fitted maximal effect.
SMILES,"activity change, positive = activation",Potency
CCCS(=O)(=O)c1c(Nc2ccccc2C)sc(C(=O)c2ccccc2)c1N,-28.1% (inactive),
Cc1ccc(Cl)cc1NC(=O)C(C)n1nnc2sc(-c3ccccc3)cc2c1=O (stereo not given),1.18% (inactive),
Cc1c(NC(=O)c2cc(=O)c3ccccc3o2)c(=O)n(-c2ccccc2)n1C,-4.74% (inactive),
CC(=O)c1sc(N2C(=O)c3oc4ccccc4c(=O)c3C2c2ccc(C)cc2)nc1C (stereo not given),-8.25% (inactive),
Cn1c(=O)c2c(nc(SCC(=O)Nc3ccc(F)cc3)n2Cc2ccc(Cl)cc2)n(C)c1=O,-9.05% (inactive),
Cc1ccc(-n2nc3cc(C)c(NC(=O)c4cccnc4)cc3n2)cc1,-15.4% (inactive),
CCOc1ccc(-c2nnc(-c3ccco3)o2)cc1,,1.12 µM (active)
O=C(Nc1cccc(-c2nnc(-c3ccccc3)o2)c1)C1CCCO1 (stereo not given),29.6% (inactive),
O=C1OC(C(=O)Nc2cccc(Br)c2)Cc2ccccc21 (stereo not given),0.983% (inactive),
CC(=O)Nc1ccc(-c2csc(NC(=O)Nc3ccccc3)n2)cc1,-80.3% (inactive),
Cc1ccnc(NC(=O)CCCOc2ccccc2)c1,-24.8% (inactive),
CCc1ccccc1N1CC(c2nc3ccccc3n2CCCCOc2ccccc2)CC1=O (stereo not given),-26.7% (inactive),
O=c1oc2ccccc2cc1-c1csc(Nc2ccc(O)cc2)n1,,11.2 µM (active)
Cc1noc(/C=C/N(C)C)c1S(=O)(=O)N1CCCC(C(=O)Nc2cccc(F)c2)C1 (stereo not given),11.2% (inactive),
Cc1nn2cc(-c3ccc(Cl)cc3)cnc2c1Br,,3.55 µM (active)
O=C(NC(=O)N1CCOCC1)c1ccccc1,-3.17% (inactive),
Cc1nc(NC(=O)C23CCC(C)(C(=O)O2)C3(C)C)sc1C (stereo not given),-0.0451% (inactive),
O=C(Nc1ccon1)c1sc2ccccc2c1Cl,,17.8 µM (active)
CNc1nc(Nc2ccc(C)c(Cl)c2)nc(N)c1[N+](=O)[O-],,11.2 µM (active)
COC(=O)c1ccc(CSc2ccccc2C)o1,,8.91 µM (active)
Cc1ccc(-c2csc(NNC(=O)c3ccccc3)n2)cc1,6% (inactive),
CCOc1ccc(CNCCSc2nnnn2C)cc1,-10.5% (inactive),

SMILES,"activity change, positive = activation",Potency
COC(=O)c1c(NC(=O)c2ccc(Cl)c(Cl)c2)sc2c1CCCC2,-7.09% (inactive),
COc1ccc(C(=O)n2nc(-c3ccc(Cl)cc3)nc2N)cc1OC,,25.1 µM (active)
CCNS(=O)(=O)c1ccc(NC(=O)CSc2nc(-c3ccco3)cc(C(F)(F)F)n2)cc1,-10.1% (inactive),
COc1ccccc1CC(=O)Nc1ccc(F)cc1F,8.91% (inactive),
CCOC(=O)c1cc(NC(=O)c2ccc(F)cc2)c(=O)n2c1oc1ccccc12,6.19% (inactive),
COc1cc(Br)cc2cc(S(=O)(=O)c3ccccc3)c(=O)oc12,3.68% (inactive),
COc1cccc2cc(-c3nc(Cl)c4c5c(sc4n3)CC(C)CC5)c(=O)oc12 (stereo not given),7.63% (inactive),
O=C(Nc1nc(-c2ccc(-c3ccccc3)cc2)cs1)c1cnccn1,-28.6% (inactive),
CCOc1ccc(CCNC(=O)CN(c2ccc(C)cc2)S(=O)(=O)N(C)C)cc1OCC,-27.5% (inactive),
Cc1ccc(NC(=O)CNCc2ccccn2)cc1S(=O)(=O)N(C)C,16.5% (inactive),
COc1ccc(-c2cn3cccnc3n2)cc1,,12.6 µM (active)
CN(c1ccc(C(=O)NCc2ccccn2)cc1)S(C)(=O)=O,2.3% (inactive),
O=C(NCCOc1ccccc1)c1ccccc1,,12.6 µM (active)
CCOc1ccc(S(=O)(=O)c2cn(Cc3ccc(OC)cc3)c3ccc(F)cc3c2=O)cc1,-6.28% (inactive),
CC(=O)c1cccc(NC(=O)Nc2ccc(C)cc2)c1,-13.7% (inactive),
O=C(NCCc1c[nH]c2ccccc12)C(=O)NCC1CCCO1 (stereo not given),-8.48% (inactive),
Cc1ccc(-c2noc(CN3CCN(Cc4ccccc4)CC3)n2)cc1,-89.9% (inactive),
c1ccc2[nH]c(-c3nc4ccccc4[nH]3)nc2c1,,7.94 µM (active)
COc1ccccc1CNC(=O)CCCCn1c(=O)c2ccccc2n(CC(=O)Nc2cc(Cl)ccc2C)c1=O,2.43% (inactive),
COc1ccc(NC(=O)c2ccco2)cc1NC(=O)c1ccc(C#N)cc1F,-1.6% (inactive),
O=C(NC1CCN(Cc2ccccc2)CC1)c1ccc(Cn2c(=O)c3ccccc3n(Cc3cccc(F)c3)c2=O)cc1,0.0275% (inactive),
Clc1ccc2nc(CSc3ccccc3)cn2c1,,3.16 µM (active)

SMILES,"activity change, positive = activation",Potency
O=C(/C=C\c1cn(-c2ccccc2)nc1-c1cccs1)N1CCOCC1,26.2% (inactive),
CCc1cc(C(c2ccccc2OC)N2CCOCC2)c(NC(=O)c2ccccc2)s1 (stereo not given),-19.6% (inactive),
O=C(c1cn(-c2ccccc2)nc1-c1cccnc1)N1CCCCC1,-3.31% (inactive),
c1ccc(C2=Nc3cccc4cccc(c34)N2)cc1,-6.88% (inactive),
CCSc1ccccc1C(=O)Nc1ccc2c(c1)OCO2,27.2% (inactive),
CCCc1nnc(NC(=O)c2cc(OC)cc(OC)c2)s1,0.792% (inactive),
CCC(=O)N1CCc2cc(S(=O)(=O)NC(Cc3ccccc3)C(=O)NCc3ccccc3)ccc21 (stereo not given),-8.71% (inactive),
CCCCCn1c(=O)[nH]c2cc(C(=O)NCCN(C)CCCC)ccc2c1=O,15.9% (inactive),
CCOc1ccc(CNC(=O)c2cccc(Nc3nc4ccccc4n4nnnc34)c2)cc1OC,-3.76% (inactive),
O=C(CSc1nnc(-c2ccco2)n1Cc1ccccc1)NC(=O)NCc1ccco1,-11% (inactive),
CCOc1ccc2cc(C#N)c(SCC(=O)OC)nc2c1,,11.2 µM (active)
CCOc1ccccc1N(C)C(=O)c1cc2c(s1)-c1ccccc1OC2,-13.3% (inactive),
Cc1c(NC(=O)Nc2ccccc2)cccc1[N+](=O)[O-],-7.61% (inactive),
COc1cccc(OC)c1C(=O)Nc1nnc(C(C)C)s1,-3.99% (inactive),
Nc1nnc(SCC(=O)Nc2ccc3nc(SCC(=O)Nc4ccccc4)sc3c2)s1,-3.96% (inactive),
COc1cccc(C(=O)Nc2ccc3oc(-c4ccc5ccccc5c4)nc3c2)c1,6.04% (inactive),
CCc1nnc(NC(=O)c2cccs2)s1,15% (inactive),
Cc1ccc(-n2nc(C)c(/C=N/NC(=O)c3cccs3)c2Cl)cc1,20.2% (inactive),
CCCCCn1c(=O)[nH]c2cc(C(=O)Nc3cc(C)cc(C)c3)ccc2c1=O,-0.402% (inactive),
CCOC(=O)c1c(-c2ccc(OC)cc2)oc2ccc(OCc3ccc(C(=O)OC)cc3)cc12,-6.6% (inactive),
COc1cc2c(=O)c(S(=O)(=O)c3ccc(C(C)C)cc3)cn(Cc3ccccc3C)c2cc1OC,-15.4% (inactive),
